Compound activity (PubChem)
EPAC1 antag – EPAC1 (human) antagonism | Potency, µM (doses to about 115 µM), actives largely listed as inhibitors | O95398 | 0.14% of 360,000 active | EPAC1 GEF assay, Rap1b-BODIPY-GDP exchange fluorescence; note: nearly all actives have a fitted effect of over 50% in size
EPAC2 antagonist – EPAC2 (human) antagonism | EPAC2 GEF exchange of Rap1B-BODIPY-GDP, fluorescence | Potency, µM (doses to about 114 µM), most hits filed as inhibitors | 0.18% of 360,000 active | AID 720708; note: nearly all actives have a fitted effect of over 45% in size
Target sequence (Q8WZA2 whole entry, looked up): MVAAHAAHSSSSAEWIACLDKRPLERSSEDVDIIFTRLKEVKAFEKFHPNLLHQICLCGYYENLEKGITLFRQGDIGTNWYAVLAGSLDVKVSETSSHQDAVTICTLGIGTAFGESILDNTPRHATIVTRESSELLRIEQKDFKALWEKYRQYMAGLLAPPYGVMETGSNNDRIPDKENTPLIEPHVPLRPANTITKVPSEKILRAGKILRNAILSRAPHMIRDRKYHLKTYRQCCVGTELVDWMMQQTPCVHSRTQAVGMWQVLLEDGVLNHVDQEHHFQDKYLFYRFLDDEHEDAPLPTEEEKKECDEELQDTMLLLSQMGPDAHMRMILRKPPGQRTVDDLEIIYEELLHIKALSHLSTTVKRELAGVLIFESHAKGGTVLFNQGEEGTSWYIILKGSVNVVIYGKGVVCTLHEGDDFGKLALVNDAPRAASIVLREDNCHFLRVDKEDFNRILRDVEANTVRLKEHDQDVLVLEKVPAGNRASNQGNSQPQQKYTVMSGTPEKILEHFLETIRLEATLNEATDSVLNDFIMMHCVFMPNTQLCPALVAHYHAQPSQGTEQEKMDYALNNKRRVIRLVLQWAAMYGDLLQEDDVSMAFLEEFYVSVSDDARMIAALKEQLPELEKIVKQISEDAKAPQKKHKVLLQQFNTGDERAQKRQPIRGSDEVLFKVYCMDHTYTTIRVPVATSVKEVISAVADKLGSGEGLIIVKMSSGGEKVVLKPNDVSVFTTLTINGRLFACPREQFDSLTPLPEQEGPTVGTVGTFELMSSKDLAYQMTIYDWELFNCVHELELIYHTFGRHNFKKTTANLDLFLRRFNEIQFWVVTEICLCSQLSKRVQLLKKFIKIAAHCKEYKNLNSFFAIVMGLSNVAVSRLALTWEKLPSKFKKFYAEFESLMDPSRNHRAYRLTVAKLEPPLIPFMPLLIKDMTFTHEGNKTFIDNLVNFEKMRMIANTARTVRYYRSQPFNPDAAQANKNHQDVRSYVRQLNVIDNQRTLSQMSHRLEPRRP
EPAC1 agonist – activates human EPAC1 exchange factor; O95398; EPAC1 agonist qHTS, biochemical assay; response scale: 100% = response to 6.5 mM cAMP; Potency, µM (top dose mostly 154 µM), most hits filed as activators; 0.073% of 360,000 active; AID 720707; note: nearly all actives have a fitted effect of over 60% in size
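Nucleotide exchange assay: 100 nM EPAC1 with 250 nM Rap1B loaded with BODIPY-GDP and 50 uM GDP, room temperature. Fluorescence (480/540 nm) read every 5 min for 30 min; signal change normalized to 6.5 mM cAMP as full agonist.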
EPAC2 agonist – agonists of human EPAC2 (RAPGEF4); EPAC2 activation, biochemical qHTS; response scale: 100% = 6.5 mM cAMP response; Potency, µM (titrated, usually from 154 µM), hits mostly activators; AID 720711; 0.079% of 360,000 active; note: nearly all actives have a fitted effect of over 50% in size
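Compounds were added across a concentration range to EPAC2 (100 nM), RAP1B-BODIPY-GDP (250 nM) and GDP (50 uM). After 5 min at room temperature, fluorescence was recorded at 5-min intervals for 30 min.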
USP1-UAF1 inh – inhibitors of human USP1/UAF1 deubiquitinase | Potency, µM (highest dose often 57.1 µM), actives largely listed as inhibitors | 0.23% of 390,000 active | recombinant USP1/UAF1, Ub-Rhodamine cleavage fluorescence | O94782; note: nearly all actives have a fitted effect of over 60% in size
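Step one: compound is pinned into 1nM USP1/UAF1 in HEPES pH 7.8 buffer with TCEP. Step two: 15 min room-temperature incubation. Step three: Ub-Rho (150nM final) starts cleavage, tracked by fluorescence over six one-minute reads.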
ALOX12 inh – inhibitors of human 12S-lipoxygenase ALOX12 | 1.1% of 580,000 active | purified 12hLO, xylenol orange hydroperoxide absorbance | Potency, µM (top dose mostly 108 µM), usual class: inhibitors | AID 1671190
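Purified human 12hLO (150 nM final) in 25 mM Hepes, 0.01% Triton X-100, pH 7.0 was preincubated 15 min at room temperature with compound. Then 40 uM arachidonic acid was added, 30 min. Hydroperoxide was read by Fe-XO absorbance ratio 573/405 nm.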
Numbers stand for hits; . = inactive; ? = inconclusive; / = no result given; ! = not confirmed by another sample. In the library only some 1.3% were active in any assay of this set; here they are far more common. Calls come from the whole dose curve; as a rule, active = well fitted curve in the direction sought with a large enough effect; inconclusive = small, poorly fitted or top-dose-only effect, or another doubt; inactive = no such curve, though single readings can be large; an effect the other way counts as inactive or inconclusive.

SMILES | EPAC1 antag | EPAC2 antagonist | EPAC1 agonist | EPAC2 agonist | USP1-UAF1 inh | ALOX12 inh
c1ccc(-c2cc(-c3ccc(N4CCOCC4)cc3)nc3ccccc23)cc1 | . | . | . | . | . | .
CCOc1cc(C(c2c(C)[nH]c3ccccc23)c2c(C)[nH]c3ccccc23)ccc1O | / | / | / | / | / | 7.9µM
Cc1cc(C)cc(-c2nnc(SCc3ncc(-c4ccccc4)o3)o2)c1 | / | / | / | / | / | .
CC(=O)C1=C(O)C(=O)N(c2cccc(Br)c2)C1c1ccccc1Cl (centres undefined) | . | . | . | . | . | 18µM
CN(C)C(CNC(=O)Cn1cnc2c1c(=O)n(C)c(=O)n2C)c1cccs1 (centres undefined) | / | / | / | / | / | .
Cc1ccc(NC2=C(Cl)C(=O)OC2OC(=O)c2ccc(C)cc2)cc1 (centres undefined) | . | . | . | . | . | 7.9µM
O=C(NC(=S)NCc1ccc(F)cc1)c1ccccc1 | . | . | . | . | . | 16µM
O=C(O)c1ccccc1N/N=C/c1cc(Br)cc(Br)c1O | . | ? | . | . | ? | 45µM
Cc1cc(C(=O)NC(=S)Nc2ccccc2N2CCOCC2)ccc1[N+](=O)[O-] | . | . | . | . | . | 28µM
O=c1c2ccccc2cnn1CN1CCN(S(=O)(=O)c2ccc(Cl)c(Cl)c2)CC1 | / | / | / | / | / | .
CC(C)CCNc1nc(-c2ccc3c(c2)NC(=O)CO3)cs1 | / | / | / | / | / | .
CCCCn1c(=O)[nH]c(=O)c2c1nc(CCC(N)=O)n2CC(C)C | / | / | / | / | / | .
CCCCc1nc(SCC(=O)N2CCCC2)c2c(=O)n(C)c(=O)n(C)c2n1 | . | . | . | . | . | /
Cn1c(CN2CCCC2)nc2cc(NC(=O)c3ccccc3Cl)ccc21 | / | / | / | / | / | .
CN(C)c1ccc(/C=C(\C#N)C(=O)c2ccccc2)cc1 | . | . | . | ? | 14.1µM | .
Cc1ccc(NC2=C(N3CCCCC3)C(=O)c3ccccc3C2=O)cc1 | . | . | . | . | ? | ?
CCOC(=O)Cn1c(CN2CCN(c3ccccc3F)CC2)nc2c1c(=O)n(C)c(=O)n2C | / | / | / | / | / | .
CN1/C(=C/C=C(C#N)C#N)C(C)(C)c2ccccc21 | . | . | . | 112µM | ? | .
O=C(O)CC(C(=O)O)N1C(=O)/C(=C/C=C/c2ccco2)SC1=S (centres undefined) | . | . | . | . | ? | ?
FC(F)(F)c1ccccc1-c1cc(NCc2cccnc2)ncn1 | / | / | / | / | / | 45µM
Nc1nc(N)nc(-c2cc(O)ccc2O)n1 | . | . | . | . | . | .
Nc1ccc(O)cc1C(=O)OCC(=O)c1ccc(C2CCCCC2)cc1 | . | . | . | . | . | 11.2µM
Cc1cc(F)ccc1-c1cc(C(=O)Nc2ccccc2)[nH]n1 | . | . | . | . | / | .
COCCSc1ccccc1C(=O)Nc1ccc(Cl)cn1 | . | . | . | . | . | .
CCNC(=O)NC(=O)COC(=O)c1sccc1C | / | / | / | / | / | .
SMILES | EPAC1 antag | EPAC2 antagonist | EPAC1 agonist | EPAC2 agonist | USP1-UAF1 inh | ALOX12 inh
CC(/C=C/c1ccccc1)=N\NC(N)=S | . | . | . | . | . | 11µM
CC(=O)Nc1ccc(S(=O)(=O)Nc2nc3ccccc3nc2Nc2cccc(Cl)c2)cc1 | / | / | / | / | / | 16µM
CC1Oc2ccc(-c3csc(NC(=O)c4ccco4)n3)cc2NC1=O (centres undefined) | / | / | / | / | / | .
c1ccc(C2(c3ccccc3)CCCN(Cc3cscn3)C2)cc1 | / | / | / | / | / | 45µM
CN1/C(=C\C=O)C(C)(C)c2ccccc21 | . | . | . | . | . | .
Cc1c(CC(=O)NCCc2ccccc2)c(=O)oc2cc(O)ccc12 | / | / | / | / | / | .
CCCCOC(=O)c1nc2ccccc2nc1Nc1cccc(OC)c1 | / | / | / | / | / | 6.3µM
CC1=CC(C)(C)N2C(=O)C(=Nc3ccc(O)cc3)c3cccc1c32 | 79µM | ? | . | . | 3.5µM | ?
Cc1c(-c2ccccc2)oc2c(C(=O)OCC(=O)Nc3cc(Cl)ccc3F)cccc2c1=O | / | / | / | / | / | .
CCOc1ccc(NC(=O)c2nnn3c2COC(c2ccc(Cl)cc2)C3)cc1 (centres undefined) | / | / | / | / | / | 45µM
Cc1ccc(C(=O)/C=C/c2ccccc2C)cc1C | / | / | / | / | / | .
COc1ccc([C@@H]2C[C@H](c3ccccc3)Oc3cc(C)cc(C)c32)cc1 | . | . | . | . | . | 1.1µM
O=C(/C=C/c1ccco1)N1CCC(Cc2ccccc2)CC1 | . | . | . | . | . | .
CCOc1ccc(NC2=CC(=O)C(=O)c3ccccc32)cc1 | . | . | . | . | 25.1µM | .
OCCOCCNc1ncnc2c1cnn2-c1ccc(Cl)cc1 | . | . | . | . | . | .
CC(Oc1ccc(F)cc1)C(=O)Nc1ccc(-c2nc3ccccc3o2)cc1 (centres undefined) | / | / | / | / | / | .
O=C(/C=C/c1ccc(-c2ccccc2Cl)o1)c1ccccc1 | / | / | / | / | / | 20µM
COCCSc1ccccc1C(=O)Nc1nnc(C)s1 | . | . | . | . | . | 11.2µM
O=C(O)c1cccc(NC(=S)N/N=C/c2ccccc2OCc2cccc(Br)c2)c1 | ? | . | . | . | ? | 28.2µM
COc1ccccc1C1CCN(Cc2ccc3ccccc3c2)CC1 | ? | . | . | . | . | 14µM
COc1ccc(CNC(=S)NCc2ccc(OC)cc2)cc1 | . | . | . | . | . | ?
CCOc1ccc(/C=C/C(=O)c2ccccc2)cc1OC | . | . | . | . | . | .
O=C(O)c1ccc(N/N=C/c2ccc(-c3ccccc3Cl)o2)cc1 | . | 39.8µM | . | . | . | ?
CCN(c1ccccc1)S(=O)(=O)c1ccc(N2CCN(c3ccc(OC)cc3)CC2)nc1 | . | . | . | . | . | .
CCOc1ccc(NC(=O)Cc2ccccc2)c2cccnc12 | / | / | / | / | / | .
SMILES | EPAC1 antag | EPAC2 antagonist | EPAC1 agonist | EPAC2 agonist | USP1-UAF1 inh | ALOX12 inh
Cc1cc2c(C)nc(N/N=C/c3ccc(F)cc3)nc2o1 | 39.8µM | . | . | . | . | .
COc1ccc(CCC(=O)Nc2c(-c3ccc(N(C)C)cc3)[nH][nH]c2=O)cc1 | 50µM | . | . | ? | / | .
Cc1ccc(S(=O)(=O)SCCCSS(=O)(=O)c2ccc(C)cc2)cc1 | . | . | . | . | . | 1.78µM
COc1cccc(/C=C(\C#N)c2nc3ccccc3o2)c1 | / | / | / | / | / | .
C[C@@]12C(=O)Nc3cc(F)ccc3C(=O)N1[C@H]1c3cc(Br)ccc3OC[C@@H]1[C@@H]2c1ccccc1 | . | . | . | 79.4µM | . | .
COC(=O)c1cc(Br)c(O)c(Br)c1 | / | / | / | / | / | .
Cc1ccccc1CN1CCC2(CC1)COCCN2C(=O)OCc1ccccc1 | / | / | / | / | / | .
CCN1/C(=C/c2ccc3cc(C)ccc3[n+]2CC)Sc2ccccc21 | ? | . | . | . | . | 45µM
COc1cc(OC)cc(C(=O)N2CCC3(CC2)NC(=O)N(c2cccc(Cl)c2)N3)c1 | / | / | / | / | / | 1.3µM
CCOc1ccc(CNC(=O)CS(=O)(=O)Cc2nc(-c3ccccc3C)oc2C)cc1 | / | / | / | / | / | .
